Values without a mark were called inactive.

Common to all, as to assay: log2 ratio of Biotin-Ahx-Ub-VS probe labelling (fragment/DMSO); higher = less target engagement (more negative = stronger competition), active = hit call of the paper (q ≤ 0.05, log2 ratio ≤ -1)
What all share (details): compound concentration: 200 uM; treatment time: 3 h

One experiment addresses T1, ALG13 (UniProt Q9NP73).
T1 sequence (whole entry): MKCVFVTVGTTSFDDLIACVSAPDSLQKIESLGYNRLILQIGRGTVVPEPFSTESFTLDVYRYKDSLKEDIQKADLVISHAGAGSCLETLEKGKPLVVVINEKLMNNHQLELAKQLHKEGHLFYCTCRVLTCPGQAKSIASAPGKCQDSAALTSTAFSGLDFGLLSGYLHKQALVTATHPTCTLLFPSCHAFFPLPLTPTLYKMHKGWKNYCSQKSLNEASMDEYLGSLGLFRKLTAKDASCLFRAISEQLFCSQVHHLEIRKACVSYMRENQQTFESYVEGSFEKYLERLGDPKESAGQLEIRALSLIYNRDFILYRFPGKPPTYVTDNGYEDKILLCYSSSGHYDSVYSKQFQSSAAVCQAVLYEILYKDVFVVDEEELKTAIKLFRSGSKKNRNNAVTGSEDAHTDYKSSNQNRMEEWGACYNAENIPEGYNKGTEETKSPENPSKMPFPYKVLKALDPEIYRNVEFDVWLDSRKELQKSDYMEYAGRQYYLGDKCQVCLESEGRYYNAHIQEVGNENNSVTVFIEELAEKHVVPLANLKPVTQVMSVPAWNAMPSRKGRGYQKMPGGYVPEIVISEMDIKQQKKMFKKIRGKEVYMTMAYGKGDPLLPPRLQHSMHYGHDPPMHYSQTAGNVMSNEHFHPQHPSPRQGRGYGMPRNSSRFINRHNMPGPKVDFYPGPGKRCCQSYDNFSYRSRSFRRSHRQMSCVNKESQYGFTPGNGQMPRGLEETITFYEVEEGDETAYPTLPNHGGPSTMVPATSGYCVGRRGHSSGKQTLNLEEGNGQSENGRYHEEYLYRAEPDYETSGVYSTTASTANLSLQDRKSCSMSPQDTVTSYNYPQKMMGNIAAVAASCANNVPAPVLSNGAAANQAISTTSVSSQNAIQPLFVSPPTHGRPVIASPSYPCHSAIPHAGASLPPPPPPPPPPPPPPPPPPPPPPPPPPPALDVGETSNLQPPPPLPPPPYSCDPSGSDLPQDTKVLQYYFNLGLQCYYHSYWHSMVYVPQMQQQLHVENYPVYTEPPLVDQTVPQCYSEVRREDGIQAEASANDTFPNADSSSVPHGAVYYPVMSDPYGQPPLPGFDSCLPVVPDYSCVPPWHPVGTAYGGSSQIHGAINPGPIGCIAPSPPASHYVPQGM
Summed up: (§1)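 Each value is an average log2 ratio of fragment to vehicle, tested by unpaired t-test. The underlying Spectronaut label-free quantities were global-median-normalised, and only proteins with ≥2 unique peptides were included. Triplicate HEK293T lysate samples (495 µg) were exposed to fragment at 200 µM or vehicle for 3 h, then to Biotin-Ahx-Ub-VS at 0.5 µM final for 1 h, before NeutrAvidin enrichment of labelled DUBs, LysC and trypsin digestion, and diaPASEF LC-MS/MS.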

A further experiment has as its target ATXN3 (UniProt P54252). In short, it runs like this: as §1
In a further experiment the target is T2, BAP1 (UniProt Q92560).
T2 sequence (whole entry): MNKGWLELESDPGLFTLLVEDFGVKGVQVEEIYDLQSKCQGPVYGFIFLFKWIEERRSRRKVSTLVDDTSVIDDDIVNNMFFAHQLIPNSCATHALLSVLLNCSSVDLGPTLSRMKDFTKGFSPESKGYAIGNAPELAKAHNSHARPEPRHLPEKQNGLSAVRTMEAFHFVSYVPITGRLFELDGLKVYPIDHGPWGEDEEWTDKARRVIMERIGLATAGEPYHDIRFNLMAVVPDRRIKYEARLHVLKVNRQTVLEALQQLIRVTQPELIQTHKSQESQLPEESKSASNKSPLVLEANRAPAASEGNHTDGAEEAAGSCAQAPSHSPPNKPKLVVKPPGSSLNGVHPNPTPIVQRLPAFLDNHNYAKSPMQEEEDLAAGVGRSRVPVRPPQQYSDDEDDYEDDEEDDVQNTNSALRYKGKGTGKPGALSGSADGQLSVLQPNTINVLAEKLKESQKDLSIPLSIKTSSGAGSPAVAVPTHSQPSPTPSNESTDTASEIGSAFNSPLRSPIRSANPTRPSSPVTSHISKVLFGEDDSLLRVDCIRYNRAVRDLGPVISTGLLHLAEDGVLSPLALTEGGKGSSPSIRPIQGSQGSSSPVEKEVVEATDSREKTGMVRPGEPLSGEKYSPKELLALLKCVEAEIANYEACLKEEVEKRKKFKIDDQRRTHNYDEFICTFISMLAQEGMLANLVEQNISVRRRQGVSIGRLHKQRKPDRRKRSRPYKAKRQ
In short, it runs like this: as §1

In the next experiment the target is EIF3F (UniProt O00303). Summed up:
as §1

Another experiment has as its target EIF3H (UniProt O15372). Summed up: as §1
A further experiment concerns the target T3, FAM105A (UniProt Q9NUU6).
T3 sequence (whole entry): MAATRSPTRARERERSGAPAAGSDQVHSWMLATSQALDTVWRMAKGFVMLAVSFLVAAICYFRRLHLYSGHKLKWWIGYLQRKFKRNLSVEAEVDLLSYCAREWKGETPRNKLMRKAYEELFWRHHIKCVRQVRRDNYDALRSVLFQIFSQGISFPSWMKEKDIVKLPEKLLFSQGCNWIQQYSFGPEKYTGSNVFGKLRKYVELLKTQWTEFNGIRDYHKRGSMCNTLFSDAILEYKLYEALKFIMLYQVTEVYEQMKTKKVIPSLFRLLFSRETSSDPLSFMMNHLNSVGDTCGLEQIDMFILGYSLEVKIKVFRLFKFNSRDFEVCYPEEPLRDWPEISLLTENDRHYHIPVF
Summed up: as §1

Another experiment addresses OTUB1 (UniProt Q96FW1). In short, it runs like this:
as §1

In a further experiment the target is T4, OTUD4 (UniProt Q01804).
T4 sequence (whole entry): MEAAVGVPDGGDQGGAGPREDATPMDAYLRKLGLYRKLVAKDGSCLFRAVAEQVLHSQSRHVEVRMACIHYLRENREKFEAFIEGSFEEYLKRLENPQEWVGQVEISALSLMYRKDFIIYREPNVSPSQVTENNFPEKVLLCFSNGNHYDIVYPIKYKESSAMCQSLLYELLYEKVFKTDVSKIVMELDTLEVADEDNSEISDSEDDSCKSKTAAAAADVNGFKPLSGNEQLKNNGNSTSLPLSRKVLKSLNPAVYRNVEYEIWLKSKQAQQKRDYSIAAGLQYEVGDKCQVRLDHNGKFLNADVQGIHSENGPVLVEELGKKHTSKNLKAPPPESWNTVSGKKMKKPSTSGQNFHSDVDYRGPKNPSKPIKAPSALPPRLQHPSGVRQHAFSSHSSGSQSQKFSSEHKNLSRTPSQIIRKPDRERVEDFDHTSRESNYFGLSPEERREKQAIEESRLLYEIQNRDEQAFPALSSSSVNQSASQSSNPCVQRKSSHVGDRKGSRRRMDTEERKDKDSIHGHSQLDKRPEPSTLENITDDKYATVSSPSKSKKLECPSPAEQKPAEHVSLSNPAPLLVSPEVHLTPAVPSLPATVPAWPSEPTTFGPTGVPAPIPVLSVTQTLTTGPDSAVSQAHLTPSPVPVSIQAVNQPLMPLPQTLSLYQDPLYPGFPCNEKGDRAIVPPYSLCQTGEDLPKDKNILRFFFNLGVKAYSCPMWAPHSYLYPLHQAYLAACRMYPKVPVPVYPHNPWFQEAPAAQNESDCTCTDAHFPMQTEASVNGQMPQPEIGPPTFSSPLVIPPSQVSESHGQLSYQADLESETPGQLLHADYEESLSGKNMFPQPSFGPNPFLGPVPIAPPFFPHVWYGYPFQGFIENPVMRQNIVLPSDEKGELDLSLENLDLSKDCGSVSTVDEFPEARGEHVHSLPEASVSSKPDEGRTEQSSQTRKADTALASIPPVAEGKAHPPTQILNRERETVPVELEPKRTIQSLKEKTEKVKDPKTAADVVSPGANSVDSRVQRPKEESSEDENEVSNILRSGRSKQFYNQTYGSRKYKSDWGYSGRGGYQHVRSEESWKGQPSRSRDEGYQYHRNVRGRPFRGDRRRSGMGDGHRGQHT
Summed up: as §1

A further experiment deals with T5, OTUD5 (UniProt Q96G74).
T5 sequence (whole entry): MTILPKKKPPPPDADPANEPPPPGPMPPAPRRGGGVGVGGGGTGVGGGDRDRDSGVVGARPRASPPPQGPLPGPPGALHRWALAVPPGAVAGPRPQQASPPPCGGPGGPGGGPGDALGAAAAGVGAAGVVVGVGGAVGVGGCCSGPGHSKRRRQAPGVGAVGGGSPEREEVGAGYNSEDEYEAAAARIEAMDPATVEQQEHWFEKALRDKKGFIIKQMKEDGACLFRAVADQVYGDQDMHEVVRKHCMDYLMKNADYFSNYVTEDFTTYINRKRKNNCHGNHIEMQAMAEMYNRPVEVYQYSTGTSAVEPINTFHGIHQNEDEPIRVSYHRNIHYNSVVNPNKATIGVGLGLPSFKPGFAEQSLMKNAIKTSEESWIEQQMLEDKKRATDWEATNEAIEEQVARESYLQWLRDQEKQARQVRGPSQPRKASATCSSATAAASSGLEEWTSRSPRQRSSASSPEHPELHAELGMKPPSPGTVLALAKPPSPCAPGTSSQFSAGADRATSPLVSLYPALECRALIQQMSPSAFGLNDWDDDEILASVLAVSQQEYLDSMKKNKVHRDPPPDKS
In short, it runs like this: as §1

Chain of EIF3H (O15372 whole entry): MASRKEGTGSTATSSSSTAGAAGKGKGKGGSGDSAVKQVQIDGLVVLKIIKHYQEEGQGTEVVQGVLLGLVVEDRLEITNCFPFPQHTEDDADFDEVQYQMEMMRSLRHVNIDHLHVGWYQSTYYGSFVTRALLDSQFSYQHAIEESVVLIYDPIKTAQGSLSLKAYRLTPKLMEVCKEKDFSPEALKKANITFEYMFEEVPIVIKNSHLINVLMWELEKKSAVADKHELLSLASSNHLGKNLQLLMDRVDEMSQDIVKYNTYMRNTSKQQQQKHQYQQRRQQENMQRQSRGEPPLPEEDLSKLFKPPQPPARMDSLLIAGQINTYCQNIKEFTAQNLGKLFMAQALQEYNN
Chain of ATXN3 (P54252 whole entry): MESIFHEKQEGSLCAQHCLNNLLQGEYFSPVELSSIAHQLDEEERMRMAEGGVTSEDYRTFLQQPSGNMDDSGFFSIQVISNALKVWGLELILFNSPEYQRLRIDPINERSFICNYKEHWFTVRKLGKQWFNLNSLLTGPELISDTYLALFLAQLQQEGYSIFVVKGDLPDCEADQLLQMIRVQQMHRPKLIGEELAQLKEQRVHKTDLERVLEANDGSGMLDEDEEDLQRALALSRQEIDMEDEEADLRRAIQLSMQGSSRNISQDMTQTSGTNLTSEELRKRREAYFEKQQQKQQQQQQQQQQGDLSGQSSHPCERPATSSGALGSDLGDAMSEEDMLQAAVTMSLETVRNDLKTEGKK
Chain of OTUB1 (Q96FW1 whole entry): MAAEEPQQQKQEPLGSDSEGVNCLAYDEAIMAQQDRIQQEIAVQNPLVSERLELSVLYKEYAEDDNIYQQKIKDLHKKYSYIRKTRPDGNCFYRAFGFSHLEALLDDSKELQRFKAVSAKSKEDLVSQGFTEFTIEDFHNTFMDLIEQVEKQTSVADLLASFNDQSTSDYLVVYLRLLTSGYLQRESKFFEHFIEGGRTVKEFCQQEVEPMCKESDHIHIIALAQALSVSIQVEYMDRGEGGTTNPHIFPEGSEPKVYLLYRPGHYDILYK
Chain of EIF3F (O00303 whole entry): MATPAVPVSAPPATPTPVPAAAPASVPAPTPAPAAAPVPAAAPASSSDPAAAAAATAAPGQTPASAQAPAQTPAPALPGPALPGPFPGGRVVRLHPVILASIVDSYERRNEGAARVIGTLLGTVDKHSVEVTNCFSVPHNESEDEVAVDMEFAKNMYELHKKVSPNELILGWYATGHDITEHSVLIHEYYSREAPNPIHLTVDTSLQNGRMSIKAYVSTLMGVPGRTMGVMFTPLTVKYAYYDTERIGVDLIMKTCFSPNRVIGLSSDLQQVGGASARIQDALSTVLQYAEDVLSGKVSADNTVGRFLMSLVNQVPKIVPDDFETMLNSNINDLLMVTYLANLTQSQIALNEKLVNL

Turning to `Cl.O=C(CCl)N1CCn2ncc(O)c2C1`, the “log2 ratio of Biotin-Ahx-Ub-VS probe labelling” value (from here on “log2 ratio”) with ALG13 was 0.326; with ATXN3, -1.69 (active); in the experiment with BAP1, -2.39 (active); in the experiment with EIF3F, -0.296; in the experiment with EIF3H, 0.21; with FAM105A, -0.377. Besides, the “log2 ratio” value in the experiment with OTUB1 is -0.64; with OTUD4, -0.808; in the experiment with OTUD5 it was -0.908.
Consider `Cc1ccc(N(C(=O)CCl)C2C=CS(=O)(=O)C2)cc1` (configuration not stated), for which the “log2 ratio” value with ALG13 was -0.425; with ATXN3 it was 0.116; with BAP1 it was -0.0645; with EIF3F, -0.128; in the experiment with EIF3H it was -0.276; in the experiment with FAM105A it was 0.167. The figures for the “log2 ratio” value with OTUB1, with OTUD4 and with OTUD5 were -0.0537, 0.0564 and -0.00864, respectively.
For the compound `Cl.O=C(CN1CCN(C(=O)CCl)CC1)Nc1ccc(F)cc1`, the “log2 ratio” value in the experiment with ALG13 was -0.446; with ATXN3, -0.144; in the experiment with BAP1, -0.159; in the experiment with EIF3F, -0.203; with EIF3H, 0.305; in the experiment with FAM105A, -0.0798. Moreover, the “log2 ratio” value in the experiment with OTUB1 is 0.137; with OTUD4, 0.146; with OTUD5 it was -0.0696.
Turning to `O=C(CCl)N1CCc2ccccc2C(O)C1` (configuration not stated), the “log2 ratio” value is 0.0799 with ALG13; -0.585 in the experiment with ATXN3; -0.705 with BAP1; -0.125 in the experiment with EIF3F; -0.359 with EIF3H; -0.413 in the experiment with FAM105A. Further, the “log2 ratio” value was 0.0821 with OTUB1, -0.69 with OTUD4 and -1.31 (active) in the experiment with OTUD5.
As to `O=C(CCl)N[C@H]1CCS(=O)(=O)c2ccccc21`, the “log2 ratio” value was -0.0339 in the experiment with ALG13; -0.224 with ATXN3; -2.12 (active) with BAP1; -0.052 with EIF3F; 0.251 in the experiment with EIF3H; -0.522 in the experiment with FAM105A. Besides, the “log2 ratio” value with OTUB1 was 0.161; with OTUD4, -1.08 (active); with OTUD5, -0.117.
Take `O=C(CCl)NC(Cn1ccccc1=O)c1ccccc1` (configuration not stated): the “log2 ratio” value with ALG13 is 0.152; with ATXN3, -0.00539; with BAP1 it was -1.18 (active); with EIF3F, 0.0892; with EIF3H, -0.0521; with FAM105A it was 0.0796. Also, the “log2 ratio” value with OTUB1 was -0.3; with OTUD4, -0.122; with OTUD5, -0.104.
Consider `NC(=O)C1CCCCN1C(=O)CCl` (configuration not stated), for which the “log2 ratio” value with ALG13 is 0.0736; with ATXN3, -0.889; with BAP1, -0.748; with EIF3F, 0.103; in the experiment with EIF3H, 0.0122; in the experiment with FAM105A, -0.18. The entries for the “log2 ratio” value with OTUB1, with OTUD4 and with OTUD5 were -0.182, -0.464 and -0.638, respectively.
With `O=C(CCl)NC1CCCCNC1=O` (configuration not stated), the “log2 ratio” value is -0.0613 in the experiment with ALG13; -0.417 with ATXN3; -0.683 with BAP1; -0.598 with EIF3F; 0.103 in the experiment with EIF3H; 0.229 with FAM105A. In addition, the “log2 ratio” value with OTUB1 is -0.231; with OTUD4, -0.342; with OTUD5, -0.397.
